Measurements: the supplement of paper PMC10849652
Of roughly 7,900 targets only a part is listed; those with a hit were picked by preference. About 0.6% of all pairs of compound and target were hits.

Key:
Test in all cases: log2 fold change, soluble protein after heating vs DMSO (PISA); higher = thermal stabilisation; K562 cells, 10 uM, 30 min; active = over 0.2 and 3.5 SD of the protein, either way, in both replicates (recomputed)
[1] = compound: C#Cc1cccc(Nc2ncnc3cc(OCCOC)c(OCCOC)cc23)c1 [erlotinib]
Summary of the method: (§1)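 K562 cells at 2×10^6 cells/mL were exposed to 10 μM compound for 30 min, then aliquots were heated for 3 min across 48°C-58°C, pooled, and extracted in PBS containing 0.5% NP-40 at 4°C. The supernatant after 21,000xg for 90 min was taken as soluble protein and measured by TMTpro 16plex LC-MS/MS with channel sums equalised. Thermal stability is reported relative to control samples, with values from duplicates. Fold changes are given on a log2 scale.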

[2] = compound: C/C(=N\NC(=O)C1=CC(=CC=C1)S(=O)(=O)N2CCOCC2)/C3=C(C=CC(=C3)Cl)O
Summary of the method: as §1

[3] = compound: C1=CC(=C(C=C1Cl)C2=NC3=NC=CN=C3C(=N2)NC4=CC=NC=C4)F
Summary of the method: as §1

[4] = compound: C1=CC(=CC=C1C2=NC3=C(N2)C=C(C=C3)C(=O)N)OC4=CC=C(C=C4)Cl
Summary of the method: as §1

[5] = compound: C1=CC2=C(C=CC(=C2)/C=C\3/C(=O)NC(=NCC4=CC=CS4)S3)N=C1
Summary of the method: as §1

[6] = compound: C1=CC2=NC=CN=C2C=C1/C=C/3\C(=O)NC(=O)S3
Summary of the method: as §1

[7] = compound: C1=CC=C(C=C1)C2=NC(=C(N2)C3=CC=NC=C3)C4=CC(=C(C=C4)Cl)O
Summary of the method: as §1

[8] = compound: C1=CC=C2C(=C1)C3=NNC4=CC=CC(=C43)C2=O
Summary of the method: as §1

[9] = compound: C1CCN(C1)C(=O)NC2=CC=CC(=C2)NC3=NC=C(C(=N3)NCCC4=CN=CN4)Br
Summary of the method: as §1

[10] = compound: C1CN(CCC1(CC2=CC=C(C=C2)Cl)N)C3=NC=NC4=C3C=CN4
Summary of the method: as §1

Measured: log2 fold change

OXSR1 (UniProt O95747)
Sequence of UniProt O95747 (O95747 whole entry, looked up): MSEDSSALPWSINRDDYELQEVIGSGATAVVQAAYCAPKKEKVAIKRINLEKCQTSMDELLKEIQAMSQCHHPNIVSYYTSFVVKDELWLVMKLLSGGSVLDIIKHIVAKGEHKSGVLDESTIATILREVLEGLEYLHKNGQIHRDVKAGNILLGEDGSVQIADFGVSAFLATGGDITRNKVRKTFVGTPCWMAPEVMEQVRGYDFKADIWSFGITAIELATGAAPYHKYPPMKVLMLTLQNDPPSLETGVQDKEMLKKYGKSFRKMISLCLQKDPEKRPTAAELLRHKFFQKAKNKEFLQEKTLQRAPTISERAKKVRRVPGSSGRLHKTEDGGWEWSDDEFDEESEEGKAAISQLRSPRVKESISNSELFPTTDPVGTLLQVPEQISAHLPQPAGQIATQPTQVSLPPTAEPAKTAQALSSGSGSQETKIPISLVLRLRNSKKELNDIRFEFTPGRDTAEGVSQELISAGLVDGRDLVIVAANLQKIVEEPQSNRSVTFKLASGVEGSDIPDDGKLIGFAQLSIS
inactive: [1] 0.042 | [2] 0.091 | [3] -0.024 | [4] -0.056 | [5] 0.106 | [6] 0.004 | [7] 0.039 | [8] 0.054 | [9] -0.008 | [10] 0.007

NFATC2IP (UniProt Q8NCF5)
inactive: [1] -0.051 | [2] 0.131 | [3] -0.034 | [4] 0.014 | [5] 0.018 | [6] 0.085 | [7] -0.029 | [8] -0.014 | [9] -0.117 | [10] 0.061

NPC1 (UniProt O15118)
Sequence of UniProt O15118 (O15118 whole entry, looked up): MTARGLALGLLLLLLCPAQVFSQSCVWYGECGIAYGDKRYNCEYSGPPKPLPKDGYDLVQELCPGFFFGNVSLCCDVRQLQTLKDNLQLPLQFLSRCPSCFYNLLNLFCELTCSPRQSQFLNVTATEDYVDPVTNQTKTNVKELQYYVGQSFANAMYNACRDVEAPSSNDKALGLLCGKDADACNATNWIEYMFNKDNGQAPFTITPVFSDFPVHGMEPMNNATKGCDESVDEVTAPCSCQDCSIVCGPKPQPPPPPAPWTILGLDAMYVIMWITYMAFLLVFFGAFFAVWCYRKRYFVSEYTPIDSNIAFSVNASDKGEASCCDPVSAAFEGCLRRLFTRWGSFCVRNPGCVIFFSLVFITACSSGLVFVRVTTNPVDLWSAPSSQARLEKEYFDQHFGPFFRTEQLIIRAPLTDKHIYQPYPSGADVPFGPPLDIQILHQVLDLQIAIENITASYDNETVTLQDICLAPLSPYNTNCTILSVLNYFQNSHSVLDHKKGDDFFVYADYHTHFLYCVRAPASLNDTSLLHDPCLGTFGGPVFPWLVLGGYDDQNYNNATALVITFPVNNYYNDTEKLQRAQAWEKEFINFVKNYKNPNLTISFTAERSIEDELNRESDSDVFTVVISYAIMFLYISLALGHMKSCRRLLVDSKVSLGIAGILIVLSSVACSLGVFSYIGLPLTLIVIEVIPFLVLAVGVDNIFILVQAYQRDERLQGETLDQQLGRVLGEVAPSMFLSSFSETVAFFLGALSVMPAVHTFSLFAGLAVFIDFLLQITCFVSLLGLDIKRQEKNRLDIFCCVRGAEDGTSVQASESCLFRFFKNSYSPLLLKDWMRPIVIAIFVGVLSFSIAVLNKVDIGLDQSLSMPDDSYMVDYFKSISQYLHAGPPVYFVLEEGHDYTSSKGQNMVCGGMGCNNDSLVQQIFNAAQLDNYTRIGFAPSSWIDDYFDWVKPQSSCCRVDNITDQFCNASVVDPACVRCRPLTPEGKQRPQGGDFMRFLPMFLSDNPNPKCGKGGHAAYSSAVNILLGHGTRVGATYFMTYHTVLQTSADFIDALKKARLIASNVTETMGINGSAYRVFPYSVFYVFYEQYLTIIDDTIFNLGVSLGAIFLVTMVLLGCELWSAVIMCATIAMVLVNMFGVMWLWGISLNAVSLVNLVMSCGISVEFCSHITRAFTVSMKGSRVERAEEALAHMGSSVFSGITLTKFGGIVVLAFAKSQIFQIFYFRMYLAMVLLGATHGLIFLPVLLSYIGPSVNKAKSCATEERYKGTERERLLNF
inactive: [1] 0.027 | [2] -0.033 | [3] -0.004 | [4] 0.025 | [5] -0.01 | [6] 0.028 | [7] 0.011 | [8] -0.027 | [9] 0.058 | [10] 0.069

NRF1 isoform 4 (UniProt Q16656)
Sequence of UniProt Q16656 (Q16656 whole entry, looked up): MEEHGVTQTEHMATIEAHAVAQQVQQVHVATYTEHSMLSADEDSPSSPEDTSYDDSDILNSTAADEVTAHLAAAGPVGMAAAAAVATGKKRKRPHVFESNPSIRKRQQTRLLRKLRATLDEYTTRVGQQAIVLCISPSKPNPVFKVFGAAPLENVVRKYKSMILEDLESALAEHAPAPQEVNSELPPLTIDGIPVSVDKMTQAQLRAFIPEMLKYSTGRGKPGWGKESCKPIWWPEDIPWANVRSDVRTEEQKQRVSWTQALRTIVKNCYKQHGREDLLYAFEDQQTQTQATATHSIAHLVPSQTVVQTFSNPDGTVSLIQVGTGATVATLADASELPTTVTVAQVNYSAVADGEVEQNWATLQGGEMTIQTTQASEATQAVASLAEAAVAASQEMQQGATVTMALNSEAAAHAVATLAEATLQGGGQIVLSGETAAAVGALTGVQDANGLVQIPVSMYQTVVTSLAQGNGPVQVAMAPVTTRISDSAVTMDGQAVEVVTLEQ
inactive: [1] 0.079 | [2] 0.012 | [3] -0.161 | [4] -0.028 | [5] 0.053 | [6] -0.001 | [7] -0.012 | [8] -0.116 | [9] -0.051 | [10] -0.003

NMT1 (UniProt P30419)
inactive: [1] -0.002 | [2] 0.001 | [3] 0.039 | [4] -0.009 | [5] -0.01 | [6] 0.07 | [7] -0.002 | [8] 0.05 | [9] 0.036
active: [10] -0.363

OGFR (UniProt Q9NZT2)
inactive: [1] 0.009 | [2] 0.207 | [3] -0.011 | [4] 0.107 | [5] 0.131 | [6] -0.157 | [7] 0.027 | [8] -0.085 | [9] 0.028 | [10] -0.132

OXA1L (UniProt Q15070)
inactive: [1] -0.014 | [2] 0.029 | [3] -0.005 | [4] 0.012 | [5] 0.01 | [6] 0.021 | [7] 0.006 | [8] -0.029 | [9] 0.012 | [10] 0.043

MRPS24 (UniProt Q96EL2)
inactive: [1] -0.175 | [2] 0.022 | [3] -0.032 | [4] 0.062 | [5] 0.016 | [6] -0.02 | [7] 0.01 | [8] 0.039 | [9] 0.071 | [10] -0.1

MRPS2 (UniProt Q9Y399)
inactive: [1] 0.004 | [2] -0.064 | [3] -0.083 | [4] 0.052 | [5] 0.093 | [6] 0.01 | [7] 0.083 | [8] -0.033 | [9] -0.01 | [10] -0.112

NOB1 (UniProt Q9ULX3)
inactive: [1] 0.048 | [2] 0.061 | [3] -0.106 | [4] 0.017 | [5] -0.025 | [6] -0.08 | [7] 0.081 | [8] 0.053 | [9] 0.045 | [10] -0.078

OTUD4 (UniProt Q01804)
inactive: [1] -0.032 | [2] -0.035 | [3] -0.137 | [4] 0.042 | [5] -0.033 | [6] -0.025 | [7] 0 | [8] 0.038 | [9] -0.011 | [10] 0.04

NARS2 (UniProt Q96I59)
inactive: [1] 0.037 | [2] 0.065 | [3] 0.07 | [4] 0.008 | [5] -0.018 | [6] -0.004 | [7] 0.053 | [8] 0.017 | [9] -0.002 | [10] -0.083

NUP205 (UniProt Q92621)
inactive: [1] 0.047 | [2] 0.131 | [3] -0.1 | [4] -0.031 | [5] 0.068 | [6] 0 | [7] 0.016 | [8] -0.146 | [9] -0.063 | [10] -0.017

MRPS35 (UniProt P82673)
inactive: [1] -0.068 | [2] -0.028 | [3] -0.048 | [4] 0.14 | [5] 0.003 | [6] -0.043 | [7] 0.022 | [8] 0.096 | [9] 0.042 | [10] -0.08

NANS (UniProt Q9NR45)
inactive: [1] -0.016 | [2] 0.031 | [3] 0.066 | [4] -0.022 | [5] 0.028 | [6] 0.023 | [7] 0.036 | [8] 0.02 | [9] 0.016 | [10] 0.022

NAT14 (UniProt Q8WUY8)
inactive: [1] -0.016 | [2] 0.079 | [3] -0.002 | [4] 0.014 | [5] 0.057 | [6] 0.046 | [7] 0.135 | [8] 0.033 | [9] 0.002 | [10] -0.084

MOV10 (UniProt Q9HCE1)
Sequence of UniProt Q9HCE1 (Q9HCE1 whole entry, looked up): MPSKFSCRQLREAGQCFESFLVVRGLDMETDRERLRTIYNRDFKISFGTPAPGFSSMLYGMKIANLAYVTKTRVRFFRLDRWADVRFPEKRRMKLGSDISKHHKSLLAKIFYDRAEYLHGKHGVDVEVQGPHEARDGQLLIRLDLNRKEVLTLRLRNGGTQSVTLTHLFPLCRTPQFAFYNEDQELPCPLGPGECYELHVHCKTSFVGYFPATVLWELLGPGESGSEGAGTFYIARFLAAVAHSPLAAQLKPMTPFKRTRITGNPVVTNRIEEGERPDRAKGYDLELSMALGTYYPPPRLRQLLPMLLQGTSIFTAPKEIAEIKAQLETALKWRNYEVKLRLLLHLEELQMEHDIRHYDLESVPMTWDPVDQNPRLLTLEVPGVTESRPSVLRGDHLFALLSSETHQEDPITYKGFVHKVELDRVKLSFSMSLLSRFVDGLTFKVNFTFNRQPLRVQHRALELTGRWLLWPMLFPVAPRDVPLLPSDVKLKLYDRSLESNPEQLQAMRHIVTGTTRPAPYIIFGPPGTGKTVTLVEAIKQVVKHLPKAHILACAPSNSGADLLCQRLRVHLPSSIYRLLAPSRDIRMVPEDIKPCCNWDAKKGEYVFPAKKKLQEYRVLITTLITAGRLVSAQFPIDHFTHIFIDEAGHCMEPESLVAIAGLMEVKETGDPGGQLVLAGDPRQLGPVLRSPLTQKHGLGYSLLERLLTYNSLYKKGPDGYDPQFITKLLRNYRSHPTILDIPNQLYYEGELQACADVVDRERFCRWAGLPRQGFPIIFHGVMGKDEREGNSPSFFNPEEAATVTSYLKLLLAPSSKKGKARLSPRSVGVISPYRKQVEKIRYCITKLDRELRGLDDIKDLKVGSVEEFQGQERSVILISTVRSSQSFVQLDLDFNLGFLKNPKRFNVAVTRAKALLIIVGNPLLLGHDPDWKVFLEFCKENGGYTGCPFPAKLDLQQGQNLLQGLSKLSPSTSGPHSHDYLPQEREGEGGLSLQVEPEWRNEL
inactive: [1] -0.103 | [2] -0.062 | [3] -0.242 | [4] 0.026 | [5] -0.002 | [6] 0.049 | [7] -0.049 | [8] -0.054 | [9] 0.04 | [10] -0.158

NCAPG (UniProt Q9BPX3)
Sequence of UniProt Q9BPX3 (Q9BPX3 whole entry, looked up): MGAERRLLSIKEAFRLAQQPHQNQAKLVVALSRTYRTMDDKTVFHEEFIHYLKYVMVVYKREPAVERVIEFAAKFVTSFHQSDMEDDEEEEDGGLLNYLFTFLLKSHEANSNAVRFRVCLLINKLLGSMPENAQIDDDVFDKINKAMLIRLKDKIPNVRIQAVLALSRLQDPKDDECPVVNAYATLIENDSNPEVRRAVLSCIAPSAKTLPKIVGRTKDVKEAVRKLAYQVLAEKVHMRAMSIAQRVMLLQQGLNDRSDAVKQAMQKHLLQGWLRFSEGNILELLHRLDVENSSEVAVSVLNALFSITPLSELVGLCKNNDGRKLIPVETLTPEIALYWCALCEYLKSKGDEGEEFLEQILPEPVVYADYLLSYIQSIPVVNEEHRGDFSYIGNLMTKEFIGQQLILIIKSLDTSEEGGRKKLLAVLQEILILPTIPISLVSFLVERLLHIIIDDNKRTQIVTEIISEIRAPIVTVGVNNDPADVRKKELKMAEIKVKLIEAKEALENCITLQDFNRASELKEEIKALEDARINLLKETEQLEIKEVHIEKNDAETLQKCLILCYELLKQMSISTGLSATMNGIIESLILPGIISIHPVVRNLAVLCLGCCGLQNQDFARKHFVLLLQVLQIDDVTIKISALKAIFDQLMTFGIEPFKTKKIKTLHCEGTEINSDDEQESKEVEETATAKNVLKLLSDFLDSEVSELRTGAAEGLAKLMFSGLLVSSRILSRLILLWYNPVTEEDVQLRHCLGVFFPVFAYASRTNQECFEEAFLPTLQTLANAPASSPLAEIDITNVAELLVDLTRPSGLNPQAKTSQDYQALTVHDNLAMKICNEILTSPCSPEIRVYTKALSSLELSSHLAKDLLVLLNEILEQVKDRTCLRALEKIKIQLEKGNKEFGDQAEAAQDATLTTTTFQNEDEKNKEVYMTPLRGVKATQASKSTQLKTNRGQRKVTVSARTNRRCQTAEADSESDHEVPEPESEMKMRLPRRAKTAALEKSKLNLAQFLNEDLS
inactive: [1] -0.007 | [2] 0.114 | [3] 0.013 | [4] -0.03 | [5] 0.005 | [6] 0.002 | [7] 0.027 | [8] 0.043 | [9] -0.044 | [10] -0.104

MINK1 (UniProt Q8N4C8)
inactive: [1] -0.05 | [2] 0.053 | [3] -0.071 | [4] 0.036 | [5] -0.045 | [6] 0.001 | [7] -0.064 | [8] -0.203 | [9] -0.003 | [10] -0.008

NELFA (UniProt Q9H3P2)
inactive: [1] 0.21 | [2] 0.231 | [3] 0.059 | [4] -0.061 | [5] 0.073 | [6] 0.111 | [7] 0.048 | [8] 0 | [9] -0.323 | [10] -0.028

NCOR1 (UniProt O75376)
inactive: [1] -0.057 | [2] 0.021 | [3] -0.034 | [4] 0.041 | [5] 0.08 | [6] 0.026 | [7] 0.044 | [8] -0.21 | [9] -0.055 | [10] -0.051

NNT (UniProt Q13423)
inactive: [1] -0.008 | [2] 0.051 | [3] 0.089 | [4] -0.012 | [5] 0.044 | [6] 0.01 | [7] 0.005 | [8] -0.005 | [9] -0.001 | [10] 0.043

NDUFS4 (UniProt O43181)
Sequence of UniProt O43181 (O43181 whole entry, looked up): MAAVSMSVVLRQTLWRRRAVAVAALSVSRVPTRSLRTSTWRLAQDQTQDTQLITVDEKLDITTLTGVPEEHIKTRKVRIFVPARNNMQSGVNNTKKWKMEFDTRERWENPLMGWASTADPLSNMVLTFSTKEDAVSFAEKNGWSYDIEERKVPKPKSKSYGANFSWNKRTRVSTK
inactive: [1] -0.001 | [2] -0.031 | [3] -0.004 | [4] 0.07 | [5] -0.093 | [6] 0.077 | [7] -0.104 | [8] -0.081 | [9] 0.082 | [10] 0.111

MORF4L2 (UniProt Q15014)
inactive: [1] -0.114 | [2] -0.056 | [3] -0.181 | [4] 0.02 | [5] -0.03 | [6] 0.002 | [7] -0.108 | [8] -0.039 | [9] -0.108 | [10] -0.051

NCAPH (UniProt Q15003)
inactive: [1] 0.201 | [2] 0.09 | [3] 0.008 | [4] -0.059 | [5] 0.024 | [6] 0.022 | [7] -0.009 | [8] 0.02 | [9] -0.004 | [10] -0.096

MSH6 (UniProt P52701)
inactive: [1] 0.286 | [2] 0.224 | [3] 0.096 | [4] 0.002 | [5] 0.167 | [6] 0 | [7] 0.102 | [8] 0.137 | [9] -0.095 | [10] -0.143

NACC1 (UniProt Q96RE7)
inactive: [1] 0.134 | [2] 0.242 | [3] 0.065 | [4] -0.034 | [5] -0.017 | [6] 0.05 | [7] -0.02 | [8] -0.08 | [9] -0.059 | [10] -0.01

MSTO1 (UniProt Q9BUK6)
inactive: [1] 0.031 | [2] 0.06 | [3] 0.075 | [4] -0.044 | [5] -0.003 | [6] 0.007 | [7] 0.038 | [8] 0.043 | [9] 0.011 | [10] -0.041

NDUFA7 (UniProt O95182)
inactive: [1] -0.001 | [2] -0.033 | [3] 0.085 | [4] 0.078 | [5] -0.003 | [6] 0.021 | [7] 0 | [8] 0.036 | [9] 0.005 | [10] 0.01

NAP1L1 (UniProt P55209)
Sequence of UniProt P55209 (P55209 whole entry, looked up): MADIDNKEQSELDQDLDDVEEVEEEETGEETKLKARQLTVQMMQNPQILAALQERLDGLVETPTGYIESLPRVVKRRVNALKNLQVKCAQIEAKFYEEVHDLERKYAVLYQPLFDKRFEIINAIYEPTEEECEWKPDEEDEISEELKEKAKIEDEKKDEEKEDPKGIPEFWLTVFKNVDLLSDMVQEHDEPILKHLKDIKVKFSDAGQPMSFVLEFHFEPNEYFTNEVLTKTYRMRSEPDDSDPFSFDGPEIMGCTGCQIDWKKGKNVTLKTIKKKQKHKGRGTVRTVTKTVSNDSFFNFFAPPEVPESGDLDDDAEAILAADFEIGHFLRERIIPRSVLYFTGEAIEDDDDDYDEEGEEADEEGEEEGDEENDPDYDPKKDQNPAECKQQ
inactive: [1] -0.021 | [2] 0.006 | [3] 0.036 | [4] 0.035 | [5] -0.048 | [6] 0.066 | [7] 0.026 | [8] -0.018 | [9] -0.02 | [10] 0.07

NME7 (UniProt Q9Y5B8)
inactive: [1] 0.166 | [2] 0.058 | [3] -0.052 | [4] -0.247 | [5] 0.127 | [6] -0.023 | [7] 0.06 | [8] 0.006 | [9] -0.039 | [10] -0.248

PAFAH1B3 (UniProt Q15102)
inactive: [1] 0.028 | [2] 0.091 | [3] 0.029 | [4] 0.017 | [5] 0.148 | [6] -0.038 | [7] 0.085 | [8] 0.061 | [9] -0.058 | [10] 0.032

NME1 isoform 2 (UniProt P15531)
Sequence of UniProt P15531 (P15531 whole entry, looked up): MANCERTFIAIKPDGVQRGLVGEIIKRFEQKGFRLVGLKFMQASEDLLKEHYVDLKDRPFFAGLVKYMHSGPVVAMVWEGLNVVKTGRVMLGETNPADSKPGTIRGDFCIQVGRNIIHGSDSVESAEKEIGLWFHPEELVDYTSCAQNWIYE
inactive: [1] 0.034 | [2] -0.015 | [3] 0.038 | [4] 0.092 | [5] 0.063 | [6] -0.05 | [7] -0.048 | [8] -0.001 | [9] 0.032 | [10] 0.074
